Screening data deposited in PubChem BioAssay by National Center for Advancing Translational Sciences (NCATS).
Tau fluor counter: Counterscreen qHTS for Inhibitors of Tau Fibril Formation, Fluorescence Polarization; tau K18 P301L Alexa594 fluorescence, heparin fibrillization; 280,000 tested, 0.93% active; AID 1463, 2008; Potency, µM (doses to about 57.7 µM), inactives show at the top dose activity change, negative = decrease; also: potency is read from the fitted curve at half-maximal effect; nearly all actives have a fitted effect of over 55% in size
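Human K18 P301L tau (15 uM unlabeled plus 0.24 uM Alexa 594-labeled, final) in 100 mM sodium acetate pH 7 was mixed with compound and 20 uM heparin and incubated 6 hr at 37 C.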
Sfp PPTase inh: qHTS Assay for Inhibitors of Bacillus subtilis Sfp phosphopantetheinyl transferase (PPTase). 4'-phosphopantetheinyl transferase ffp (Bacillus subtilis), Q9F4F7. Biochemical Sfp PPTase activity, qHTS. Potency, µM, inactives show largest response in the series, negative = inhibition, actives largely listed as inhibitors. 310,000 tested, 3.5% active;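 also: the enzyme is Sfp with the accession as filed and its product quenches rhodamine fluorescence; potency is read from the fitted curve at half-maximal effect; 0% = enzyme reaction without inhibitor and -100% = no enzyme wells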
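Compounds were incubated with enzyme (final 15 nM) for 15 min at room temperature before substrate addition started the reaction. Fluorescence at 525 nm excitation, 598 nm emission was recorded immediately and after 30 minutes.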
Tau fibril FP: qHTS for Inhibitors of Tau Fibril Formation, Fluorescence Polarization. K18 P301L tau heparin fibrillization, Alexa594 FP, 6 h. Potency, µM (titrated, usually from 57.7 µM), for inactives: top-dose activity, negative = inhibition, usual class: inhibitors. 280,000 tested, 0.39% active. AID 1468, 2008; also: potency is read from the fitted curve at half-maximal effect; nearly all actives have a fitted effect of over 55% in size
Target sequence (P10636 561-689 P618L limits assumed): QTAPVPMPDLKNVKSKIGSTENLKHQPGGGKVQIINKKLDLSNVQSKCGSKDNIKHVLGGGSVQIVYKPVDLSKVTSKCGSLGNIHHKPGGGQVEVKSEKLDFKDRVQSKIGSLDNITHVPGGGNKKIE
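FP of Alexa 594-tau after heparin (20 uM) induction. Substrate: human K18 P301L, 15 uM unlabeled, 0.24 uM labeled. Buffer 100 mM sodium acetate pH 7. 6 hr, 37 C.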
FBPA coupling cs: qHTS Assay for Inhibitors of Fructose-1,6-bisphosphate Aldolase from Giardia Lamblia: Coupling assay counterscreen; coupling enzyme system counterscreen, AmpLite Red fluorescence; activity change, negative = inhibition, % at 58.2 µM, hits read low; 290,000 tested, 0.67% active; in the data active = activity change below about -30%
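Counterscreen lacking aldolase: glyceraldehyde-3-phosphate coupling-enzyme reagent preincubated 10 min at RT with compound (at 57.5 uM final), then substrate/coupling system with AmpLite Red added; fluorescence read at 525/598 nm after 20 min RT.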
Tau ThT inhib: qHTS for Inhibitors of Tau Fibril Formation, Thioflavin T Binding. recombinant tau K18 P301L (four-repeat tau fragment), heparin-induced fibrillization, ThT fluorescence. Potency, µM (top dose mostly 57.4 µM), inactives show at the top dose activity, negative = inhibition, most hits filed as inhibitors. 270,000 tested, 2.1% active; also: potency is read from the fitted curve at half-maximal effect; nearly all actives have a fitted effect of over 55% in size
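Aggregation was driven by heparin (20 uM final) acting on recombinant tau […] bearing P301L in 100 mM sodium acetate pH 7; fibrils were detected with Thioflavin T.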
The depositor's hits bear a star; ? = inconclusive; / = no result shown; ! = not confirmed by another sample; [ ] = dose if it differs, or a comment. Hits are enriched below; roughly 5.2% of the tested compounds scored in any of these assays. Unless noted, calls follow the shape of the dose curve; as a rule, active = well fitted curve in the direction sought with a large enough effect; inconclusive = small, poorly fitted or top-dose-only effect, or another doubt; inactive = no such curve, though single readings can be large; an effect the other way counts as inactive or inconclusive. Unless noted, % is scaled to controls: 0 for no effect and ±100 for the full control effect.

SMILES | Tau fluor counter | Sfp PPTase inh | Tau fibril FP | FBPA coupling cs | Tau ThT inhib
Cc1ccccc1OCc1nc2ccccc2c(=O)n1/N=C/c1c[nH]c2ccccc12 | ? | 1% | ? | -5 | 9%
Cc1cccc(-n2nc3c(c2NC(=O)CCCl)CSC3)c1 | / | 45µM* | / | 1 | /
N[C@@H](CCC(=O)N[C@H](CSN=O)C(=O)NCC(=O)O)C(=O)O | -21% | / | ? | / | ?
CN(C)c1ccc(N2C(=O)CC(Nc3ccc(N4CCOCC4)cc3)C2=O)cc1 (stereo not drawn) | -15% | -9% | 0% | 3 | 14µM*
COc1ccc(C(=O)/C=C/c2cc(OC)c(O)c(OC)c2)c(F)c1 | -4% | 79µM* | 0% | -10 | 4%
Brc1ccc(-c2nn3c(-c4ccncc4)nnc3s2)o1 | -7% | 12% | 1% | 1 | -14%
COc1ccccc1NC(=O)C1=C(C)Nc2nc(-c3ccco3)nn2C1c1cccc(C)c1 (stereo not drawn) | ? | / | -3% | / | -12%
NS(=O)(=O)c1ccc(NC(=S)NC(=O)c2ccco2)cc1 | -13% | 45µM*! | -13% | 1 | -8%
CCNc1sc(C(=O)c2cccs2)c(N)c1-c1nc2ccccc2s1 | ? | 18µM* | -4% | -3 | 8.9µM*
Cc1ccc(NC(=O)Cn2nc(-c3ccccc3)nc(Cc3ccc(Cl)cc3)c2=O)cc1 | -1% | / | -14% | / | -1%
COc1cc(O)cc2cc3c(c(O)c12)C(=O)CC(C)(O)O3 (stereo not drawn) | ? | 8% | -14% | -43* | 25µM*
CCOC(=O)c1c(N)sc(C(O)(C(F)(F)F)C(F)(F)F)c1-c1ccc(F)cc1 | ? | 14% | 9% | / | -13%
CCOC(=O)N1CCC2(CC1)OC(=O)C(C)=C2C(=O)NCc1cccc(F)c1 | -4% | / | -4% | / | -1%
C=CCn1c2ccccc2c2n[nH]c(=S)nc21 | / | 40µM* | / | -2 | /
Cc1nc2ccccn2c1-c1csc(NCc2ccco2)n1 | -17% | ? | -11% | -1 | ?
CC(=O)N1CCc2cc(S(=O)(=O)NC(CC(C)C)C(=O)NCc3ccccc3Cl)ccc21 (stereo not drawn) | -11% | / | -8% | / | -1%
O=C(NC(=S)Nc1cc(S(=O)(=O)N2CCOCC2)ccc1N1CCOCC1)c1ccco1 | -7% | 10% | 1% | -3 | 5%
CCOC(=O)c1ccc(NC(=O)C(=O)NCCc2ccc(OC)cc2)cc1 | -11% | 17% | -10% | 1 | ?
O=C(NC(=S)NNC(=O)c1cc2ccccc2cc1O)c1ccco1 | -29% | 9% | 12% | 3 | 13µM*
O=C(NCc1ccco1)C1CC(c2ccc(Cl)c(Cl)c2)=NO1 (stereo not drawn) | 15% | 15% | -4%[2.34 µM] | 7 | 12%
COC(=O)Nc1ccc(S(=O)(=O)N2CCCCCC2)cc1 | 2% | 9% | 9% | 1 | 4%
COc1ccc(C2CC(c3cccs3)=Nc3ccccc3S2)cc1 (stereo not drawn) | -3% | 22µM* | 7% | 0 | -6%
O=C1C2CC(O)CN2C(=S)N1Cc1ccccc1 (stereo not drawn) | -17% | 50µM* | -2% | -2 | -19%
CCOc1ccccc1NC(=O)c1ccc(F)c(S(=O)(=O)NCc2ccc3c(c2)OCO3)c1 | -19% | / | -5% | / | -1%
CCN1CCN(c2nc(C)nc3c2sc(=S)n3C)CC1 | -9% | 2.8µM* | -10% | -29 | ?
CSc1ccccc1NC(=O)C(=O)c1c[nH]c2ccccc12 | ? | 8% | 10µM* | -3 | -1%
Cn1c(SCC(=O)c2ccc3c(c2)Cc2ccccc2-3)nnc1-c1cccc(N)c1 | 13% | 13% | 7% | 1 | 13%
CC(C)(C)C(=O)Cn1c(=O)n(-c2ccccc2)c(=O)c2c3c(sc21)CCC3 | -15% | / | 4% | / | -10%
